{"source": "the antibiotic and cytotoxicity screens of Wong et al. (2023)", "note": "About 1,500 (3.8%) of roughly 39,000 compounds were called active. The entries come from a sample that favours actives as a whole."}
{"tested_on": "HSkMC (human skeletal muscle cells)", "assay": "cytotoxicity call (relative viability < 0.9)", "conditions": "10 µM"}
{"smiles": "C[C@@H]1CN([C@@H](C)CO)C(=O)c2cc(NC(=O)Cc3ccccc3)ccc2O[C@@H]1CN(C)C(=O)Nc1ccc(C(F)(F)F)cc1", "cytotoxicity call": "inactive"}
{"smiles": "C[C@@H]1CN([C@H](C)CO)C(=O)c2cccc(NC(=O)c3ccc(-c4nccs4)cc3)c2O[C@H]1CN(C)Cc1ccc(C(F)(F)F)cc1", "cytotoxicity call": "active"}
{"smiles": "Cc1ccc(S(=O)(=O)Nc2ccc3c(c2)C(=O)N([C@H](C)CO)C[C@@H](C)[C@H](CN(C)C(=O)Nc2ccc(F)cc2)OCCCC[C@H](C)O3)cc1", "cytotoxicity call": "active"}
{"smiles": "C[C@H](CO)N1C[C@H](C)[C@@H](CN(C)Cc2ccc3c(c2)OCO3)Oc2ncc(Br)cc2C1=O", "cytotoxicity call": "inactive"}
{"smiles": "C[C@@H]1CCCCO[C@@H](CN(C)C(=O)Nc2ccc3c(c2)OCO3)[C@H](C)CN([C@H](C)CO)C(=O)c2cc(NC(=O)NC3CCCCC3)ccc2O1", "cytotoxicity call": "inactive"}
{"smiles": "C[C@@H]1CCCCO[C@H](CN(C)CC2CC2)[C@H](C)CN([C@@H](C)CO)C(=O)c2cc(NC(=O)Nc3ccc(C(F)(F)F)cc3)ccc2O1", "cytotoxicity call": "active"}
{"smiles": "C[C@H]1CN([C@@H](C)CO)C(=O)Cc2cc(NC(=O)Nc3ccc(C(F)(F)F)cc3)ccc2O[C@H]1CN(C)C(=O)Nc1cccc2ccccc12", "cytotoxicity call": "inactive"}
{"smiles": "COc1ccc([Si](C)(C)[C@H]2[C@H](CC(=O)N3Cc4ccccc4C[C@H]3CO)O[C@@]3(C(=O)N(C)c4c(Br)cc(C)cc43)[C@@H]2C)cc1", "cytotoxicity call": "active"}
{"smiles": "Cc1ccc(S(=O)(=O)N(C)C[C@H]2Oc3ccc(NS(=O)(=O)c4c(C)noc4C)cc3CC(=O)N([C@H](C)CO)C[C@@H]2C)cc1", "cytotoxicity call": "inactive"}
{"smiles": "O=c1[nH][nH]c(=S)n1C1CC1", "cytotoxicity call": "inactive"}
{"smiles": "CC(C)NC(=O)N(C)C[C@H]1Oc2cc(-c3ccccc3F)ccc2S(=O)(=O)N([C@@H](C)CO)C[C@H]1C", "cytotoxicity call": "inactive"}
{"smiles": "C[C@H]1CN([C@@H](C)CO)S(=O)(=O)c2ccc(C#Cc3ccc(F)cc3)cc2O[C@@H]1CN(C)C(=O)c1ccccn1", "cytotoxicity call": "inactive"}
{"smiles": "C[C@@H]1CCCCO[C@@H](CN(C)C(=O)CCC(F)(F)F)[C@@H](C)CN([C@@H](C)CO)C(=O)c2cc(NC(=O)Cc3ccccc3)ccc2O1", "cytotoxicity call": "inactive"}
{"smiles": "COc1ccc(NC(=O)Nc2ccc3c(c2)C(=O)N([C@@H](C)CO)C[C@@H](C)[C@@H](CN(C)Cc2ccc(Cl)c(Cl)c2)OCCCC[C@H](C)O3)cc1", "cytotoxicity call": "inactive"}
{"smiles": "CCCCCN1CC=C[C@@]23O[C@@H]4C=CCOC(=O)[C@@H]4[C@H]2C(=O)N([C@@H](C)CO)[C@@H]3C1=O", "cytotoxicity call": "inactive"}
{"smiles": "Cc1noc(C)c1NC(=O)N(C)C[C@H]1Oc2c(NS(=O)(=O)c3cn(C)cn3)cccc2C(=O)N([C@@H](C)CO)C[C@H]1C", "cytotoxicity call": "inactive"}
{"smiles": "CCn1ncc(Br)c1CN", "cytotoxicity call": "inactive"}
{"smiles": "Cc1noc(C)c1S(=O)(=O)N(C)C[C@H]1Oc2ccc(NC(=O)Nc3ccc4c(c3)OCO4)cc2CC(=O)N([C@H](C)CO)C[C@@H]1C", "cytotoxicity call": "inactive"}
{"smiles": "CCC[C@@H](O)C#Cc1cnc2c(c1)C(=O)N([C@H](C)CO)C[C@H](C)[C@H](CN(C)Cc1ccc3c(c1)OCO3)O2", "cytotoxicity call": "inactive"}
{"smiles": "CO[C@H]1CN(C)C(=O)c2cc(NC(=O)Nc3ccc(Cl)cc3)ccc2OC[C@@H](C)N(C(=O)Nc2c(C)noc2C)C[C@H]1C", "cytotoxicity call": "inactive"}
{"smiles": "CCOC(=O)Cn1cnc2ccccc2c1=O", "cytotoxicity call": "inactive"}
{"smiles": "C[C@H]1CN([C@@H](C)CO)S(=O)(=O)c2ccc(C#Cc3ccccc3F)cc2O[C@@H]1CN(C)C(=O)c1ccc2c(c1)OCO2", "cytotoxicity call": "inactive"}
{"smiles": "C[C@H](CO)N1C[C@H](C)[C@@H](CN(C)C(=O)Nc2ccc(C(F)(F)F)cc2)Oc2ccc(NC(=O)Nc3ccc(F)cc3)cc2C1=O", "cytotoxicity call": "inactive"}
{"smiles": "C[C@@H]1CN([C@@H](C)CO)C(=O)Cc2cc(NC(=O)Cn3cnnn3)ccc2O[C@@H]1CN(C)Cc1ccncc1", "cytotoxicity call": "inactive"}
{"smiles": "CN(C)CCCNC(=O)[C@@H]1[C@@H](CO)[C@@H]2Cn3c(ccc(-c4cccc(C(=O)N(C)C)c4)c3=O)[C@H]1N2", "cytotoxicity call": "inactive"}
{"smiles": "C[C@@H]1CN([C@@H](C)CO)C(=O)c2cc(NS(=O)(=O)c3ccc(F)cc3)ccc2O[C@@H](C)CCCCO[C@H]1CN(C)Cc1ccc(C(=O)O)cc1", "cytotoxicity call": "inactive"}
{"smiles": "C[C@H]1O[C@@H](O[C@H]2CC[C@@]3(C)[C@@H](CC[C@@]4(C)[C@@H]3CC=C3[C@H]5C[C@](C)(C(=O)O)CC[C@]5(C(=O)O[C@H]5O[C@@H](CO)[C@@H](O)[C@@H](O)[C@@H]5O)CC[C@@]34C)[C@@]2(C)CO)[C@@H](O)[C@@H](O[C@H]2O[C@@H](CO)[C@@H](O)[C@@H](O)[C@@H]2O)[C@@H]1O", "cytotoxicity call": "inactive"}
{"smiles": "C[C@H]1CN([C@@H](C)CO)S(=O)(=O)c2ccc(C#Cc3ccncc3)cc2O[C@@H]1CN(C)C(=O)C1CCCCC1", "cytotoxicity call": "inactive"}
{"smiles": "O=C(Nc1ccccc1)Nc1ccccc1", "cytotoxicity call": "inactive"}
{"smiles": "COc1ccc(S(=O)(=O)Nc2ccc3c(c2)C(=O)N([C@H](C)CO)C[C@H](C)[C@H](CN(C)Cc2ccc(Cl)c(Cl)c2)OCCCC[C@H](C)O3)cc1", "cytotoxicity call": "active"}
{"smiles": "C[C@H]1CN([C@@H](C)CO)S(=O)(=O)c2ccc(C#Cc3ccncc3)cc2O[C@@H]1CN(C)C(=O)Nc1ccc2c(c1)OCO2", "cytotoxicity call": "inactive"}
{"smiles": "C[C@H](CO)N1C[C@H](C)[C@H](CN(C)C(=O)Nc2ccc(F)cc2)OCCCC[C@H](C)Oc2ccc(NC(=O)Nc3ccc(F)cc3)cc2C1=O", "cytotoxicity call": "inactive"}
{"smiles": "C[C@H]1CN([C@@H](C)CO)C(=O)c2cccc(NC(=O)c3ccc(-c4nccs4)cc3)c2O[C@H]1CN(C)Cc1ccc(Cl)c(Cl)c1", "cytotoxicity call": "inactive"}
{"smiles": "Cc1noc(C)c1NC(=O)Nc1ccc2c(c1)CC(=O)N([C@H](C)CO)C[C@@H](C)[C@H](CN(C)S(=O)(=O)c1cn(C)cn1)O2", "cytotoxicity call": "inactive"}
{"smiles": "COc1ccccc1CNC(=O)C[C@H]1C[C@H]2c3cc(NC(=O)NC4CCCC4)ccc3O[C@H]2[C@H](CO)O1", "cytotoxicity call": "inactive"}
{"smiles": "CCCNC(=O)N1C[C@H](O)COC[C@@H]2O[C@@H](CC(=O)NCc3ccncn3)CC[C@H]21", "cytotoxicity call": "inactive"}
{"smiles": "C[C@@H]1CN([C@@H](C)CO)C(=O)Cc2cc(NC(=O)CCCCCC(=O)Nc3ccccc3N)ccc2O[C@H]1CN(C)Cc1ccccc1", "cytotoxicity call": "inactive"}
{"smiles": "C=CCC[C@H](Cc1ccc(F)cc1)C(=O)O[C@H](CNC(=O)[C@@H](CC=C)CC(=O)N[C@H](CO)Cc1ccccc1)c1ccccc1", "cytotoxicity call": "active"}
{"smiles": "COc1ccccc1C#Cc1ccc2c(c1)O[C@@H](CN(C)Cc1ccncc1)[C@H](C)CN([C@@H](C)CO)S2(=O)=O", "cytotoxicity call": "active"}
{"smiles": "COc1ccc(-c2cnc3c(c2)C(=O)N([C@H](C)CO)C[C@@H](C)[C@H](CN(C)C(=O)Cc2ccncc2)O3)cc1", "cytotoxicity call": "inactive"}
{"smiles": "Cc1coc(C)c1C(=O)O[C@@H]1O[C@@H](C)[C@H](O)[C@@H](O)[C@H]1O", "cytotoxicity call": "active"}
{"smiles": "Cn1cc(C(F)(F)F)ccc1=S", "cytotoxicity call": "inactive"}
{"smiles": "C[C@@H]1CCCCO[C@@H](CN(C)Cc2ccc(C(F)(F)F)cc2)[C@@H](C)CN([C@H](C)CO)C(=O)c2cc(NC(=O)Nc3ccc(C(F)(F)F)cc3)ccc2O1", "cytotoxicity call": "inactive"}
{"smiles": "C[C@@H]1CN([C@@H](C)CO)C(=O)c2cc(NS(=O)(=O)c3ccc(F)cc3)ccc2O[C@H]1CN(C)Cc1ccc(Cl)c(Cl)c1", "cytotoxicity call": "active"}
{"smiles": "COc1ccc2c3c([nH]c2c1)[C@H](CO)N(CC1CCCCC1)C[C@]13CN(C1)C(=O)Nc1cccc(c1)F", "cytotoxicity call": "inactive"}
{"smiles": "COc1ccc(S(=O)(=O)N(C)C[C@@H]2OCCCC[C@@H](C)Oc3ccc(NS(=O)(=O)c4cn(C)cn4)cc3C(=O)N([C@@H](C)CO)C[C@H]2C)cc1", "cytotoxicity call": "inactive"}
{"smiles": "CN1C(=O)C[C@@H]2[C@@H]1CCN2C(=O)c1ccc[nH]1", "cytotoxicity call": "inactive"}
{"smiles": "Cc1ccc(S[C@]2(C(=O)NC(C)C)CC(=O)N(Cc3ccccc3C(F)(F)F)[C@@H]2c2ccc(CO)cc2)cc1", "cytotoxicity call": "inactive"}
{"smiles": "CCC(=O)N(C)C[C@@H]1Oc2ncc(C#C[C@H](C)O)cc2C(=O)N([C@H](C)CO)C[C@H]1C", "cytotoxicity call": "inactive"}
{"smiles": "C[C@H](CO)N1C[C@H](C)[C@H](CN(C)Cc2ccc(-c3ccccc3)cc2)Oc2c(NC(=O)Nc3ccccc3)cccc2C1=O", "cytotoxicity call": "inactive"}
{"smiles": "C[C@H]1CN([C@@H](C)CO)C(=O)c2cccc(NC(=O)c3nc4ccccc4s3)c2O[C@H]1CN(C)S(=O)(=O)c1cn(C)cn1", "cytotoxicity call": "active"}
{"smiles": "COc1ccc(NC(=O)Nc2ccc3c(c2)CC(=O)N([C@H](C)CO)C[C@H](C)[C@@H](CN(C)Cc2ccc(C(F)(F)F)cc2)O3)cc1", "cytotoxicity call": "inactive"}
{"smiles": "C[C@H](CO)N1C[C@H](C)[C@@H](CN(C)CC2CCCCC2)Oc2ccc(NC(=O)Nc3ccc(F)cc3)cc2CC1=O", "cytotoxicity call": "inactive"}
{"smiles": "Cc1ccc2oc(=O)cc(Cl)c2c1", "cytotoxicity call": "inactive"}
{"smiles": "COc1ccc(NC(=O)N(C)C[C@H]2Oc3c(NC(=O)C4CC4)cccc3C(=O)N([C@@H](C)CO)C[C@@H]2C)cc1", "cytotoxicity call": "inactive"}
{"smiles": "COC(=O)[C@@]12CCC(C)(C)C[C@@H]1[C@@H]1C(=O)C=C3[C@]4(C)C=C(C#N)C(=O)C(C)(C)[C@H]4CC[C@]3(C)[C@@]1(C)CC2", "cytotoxicity call": "active"}
{"smiles": "COc1ccc(NC(=O)N2C[C@H](O)COC[C@H]3O[C@H](CC(=O)NCc4ccccc4OC)CC[C@@H]32)cc1", "cytotoxicity call": "inactive"}
{"smiles": "COC(=O)[C@@H](N)c1cccc(OC)c1", "cytotoxicity call": "inactive"}
{"smiles": "C[C@@H]1CN([C@H](C)CO)C(=O)c2cc(NS(=O)(=O)c3ccc(F)cc3)ccc2O[C@@H]1CN(C)Cc1ccc(-c2ccccc2)cc1", "cytotoxicity call": "active"}
{"smiles": "Cc1ccc(S(=O)(=O)N(C)C[C@H]2OCCCC[C@H](C)Oc3ccc(NC(=O)Nc4ccc(F)cc4)cc3C(=O)N([C@@H](C)CO)C[C@@H]2C)cc1", "cytotoxicity call": "inactive"}
{"smiles": "C[C@@H]1CN([C@@H](C)CO)C(=O)Cc2cc(NC(=O)CCC(F)(F)F)ccc2O[C@H]1CN(C)Cc1ccc(Cl)c(Cl)c1", "cytotoxicity call": "active"}
{"smiles": "Cc1ccc(S(=O)(=O)N(C)C[C@H]2Oc3ccc(NC(=O)Nc4cccc5ccccc45)cc3C(=O)N([C@H](C)CO)C[C@@H]2C)cc1", "cytotoxicity call": "inactive"}
{"smiles": "COc1ccc2c3c([nH]c2c1)[C@H](CO)N(Cc1ccc(cc1)Cl)C[C@]13CCN(CC1)Cc1nccs1", "cytotoxicity call": "inactive"}
{"smiles": "Cn1c(=O)c2c(nc(SCSc3nc4c(c(=O)n(C)c(=O)n4C)n3C)n2C)n(C)c1=O", "cytotoxicity call": "inactive"}
{"smiles": "Cc1c(-c2c(-c3ccc(F)o3)sc3ncnc(O[C@H](Cc4ccccc4OCc4ccnn4CC(F)(F)F)C(=O)O)c23)ccc(OCCN2CCN(C)CC2)c1Cl", "cytotoxicity call": "active"}
{"smiles": "CC(C)C#Cc1cnc2c(c1)C(=O)N([C@@H](C)CO)C[C@@H](C)[C@@H](CN(C)S(=O)(=O)c1cn(C)cn1)O2", "cytotoxicity call": "inactive"}
{"smiles": "C[C@H]1CN([C@@H](C)CO)C(=O)Cc2cc(NS(=O)(=O)c3cn(C)cn3)ccc2O[C@H]1CN(C)Cc1ccccc1", "cytotoxicity call": "inactive"}
